Experiment: qHTS profiling of the MIPE4 collection as inhibitors of Plasmodium falciparum (3D7) proliferation (AID 743344);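 note: scaled between DMSO vehicle wells and 0.29 µM artemisinin as full inhibition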
Conditions: P. falciparum 3D7 in erythrocytes, SYBR Green DNA fluorescence, 72 h; at 28.5 µM unless noted
From the text: Plasmodium falciparum is a virulent malarial parasite that kills 1-2 million people worldwide each year. Transmitted by mosquitoes, the sporozoite form of the parasite enters the blood stream to infect hepatocytes, where they become merozoites that infect red blood cells (erythrocytes). Within erythrocytes, merozoites begin a […] cycle of growth and division, after which the parasite is released to infect new red blood cells. Gametocytes, which form within erythrocytes as well, circulate in the bloodstream and are ingested by the mosquito, thereby completing the life cycle. To profile malarial isolates for differential chemical responses and to identify inhibitors of malarial growth, an assay that measures P. falciparum growth and replication within erythrocytes was employed. This assay uses a DNA binding fluorescent dye (SYBR Green) to detect parasite DNA following cell lysis. Because mature erythrocytes lack DNA, only Plasmodium-derived DNA is detected.
The SYBR Green viability assay was adapted from a method described previously (Plouffe et al., 2008). For screening 3 ul culture medium was dispensed into 1536 well black clear bottom plates (Aurora Biotechnologies) using a Multidrop Combi (Thermo Fisher Scientific Inc.), 23 nL compounds in DMSO were added by a pin tool (Kalypsys), and 5 ul of erythrocytes infected with P. falciparum (0.3% parasitemia, 2.5% hematocrit final concentration) were added. The plates were incubated at 37 C in a humidified incubator in 5% CO2 for 72 h, and 2 ul lysis buffer (20 mM Tris HCl, 10 mM EDTA, 0.16% saponin, 1.6% triton X, 10X SYBR Green I supplied as 10,000X […] by Invitrogen) was added to each well. The plates were mixed for 25 sec with gentle shaking and incubated overnight at room temperature in the dark. The following morning, fluorescence intensity at 485(14) nm excitation and 535(25) nm emission wavelengths was measured on an EnVision (Perkin Elmer) plate reader. Plate reads were normalized relative to the control inhibitor (0.29 uM artemisinin) and vehicle (DMSO) wells present on each plate and then corrected by an algorithm using vehicle-only control plates at the beginning and end of the compound plate stack.

Row | Structure (SMILES) | parasite growth, % of DMSO control
1 | CC(=O)ON=C1C(c2c(O)[nH]c3cc(Br)ccc23)=Nc2ccccc21 | 2.37%
2 | CC(C)(O)CC[C@@H](O)[C@](C)(O)[C@H]1CC[C@@]2(O)C3=CC(=O)[C@@H]4C[C@@H](O)[C@@H](O)C[C@]4(C)[C@@H]3CC[C@]12C | 385%
3 | Cc1cncc2cccc(S(=O)(=O)N3CCCN(C(=O)CN)C[C@@H]3C)c12 | 85.8%
4 | NC(=O)N1CCC(CC(=O)N2CCC([C@H]3c4ncc(Br)cc4CCc4cc(Cl)cc(Br)c43)CC2)CC1 | 5.47%
5 | CN(C)c1ccc(C(=O)NCCCCCCC(=O)NO)cc1 | 5.09%
6 | Cc1ccc2nc(NCCN)c3ncc(C)n3c2c1 | 63.3%
7 | CCOc1cc2ncc(C#N)c(Nc3ccc(OCc4ccccn4)c(Cl)c3)c2cc1NC(=O)C=CCN(C)C | 7.93%
8 | NC(=NCCCCCCN=C(N)N=C(N)Nc1ccc(Cl)cc1)N=C(N)Nc1ccc(Cl)cc1 | 12.4%
9 | CC(=O)N[C@@H]1[C@H](O[C@@H]2c3ccc(c(Cl)c3)Oc3cc4cc(c3O[C@H]3O[C@H](CO)[C@@H](O)[C@H](O)[C@H]3NC(=O)CCCCCCCC(C)C)Oc3ccc(cc3Cl)C[C@H]3NC(=O)[C@H](N)c5ccc(O)c(c5)Oc5cc(O)cc(c5)[C@H](NC3=O)C(=O)N[C@H]4C(=O)N[C@H]3C(=O)N[C@@H]2C(=O)N[C@@H](C(=O)O)c2cc(O)cc(O[C@H]4O[C@H](CO)[C@@H](O)[C@H](O)[C@H]4O)c2-c2cc3ccc2O)O[C@H](CO)[C@@H](O)[C@@H]1O | 395%
10 | CC(=O)OCC(=O)[C@@]1(O)CC[C@H]2[C@@H]3CCC4=CC(=O)CC[C@]4(C)[C@@H]3C(=O)C[C@@]21C | 68.4%
11 | C=CC1=C(C(=O)O)N2C(=O)[C@@H](NC(=O)C(=NO)c3csc(N)n3)[C@H]2SC1 | 92.8%
12 | Cn1cc(-c2ccc3ncc(Cc4ccc5ncccc5c4)n3n2)cn1 | 26.2%
13 | O=C(O)c1ccc(Nc2ncc3c(n2)-c2ccc(Cl)cc2C(c2c(F)cccc2F)=NC3)cc1 | 56.9%
14 | C=CC[C@@H]1C=C(C)C[C@H](C)C[C@H](OC)[C@H]2O[C@@](O)(C(=O)C(=O)N3CCCC[C@H]3C(=O)O[C@H](C(C)=C[C@@H]3CC[C@H](O)[C@H](OC)C3)[C@@H](C)[C@@H](O)CC1=O)[C@@H](C)C[C@@H]2OC | 8.55%
15 | CCc1cnn2c(NCc3ccc[n+]([O-])c3)cc(N3CCCC[C@@H]3CCO)nc12 | 14.9%
16 | Cc1noc(-c2ccc(CSCCC(=O)O)cc2)c1NC(=O)OC(C)c1ccccc1Cl (stereo not given) | 41.1%
17 | CC(C)(N)c1ccc(-c2nc3ccccc3nc2-c2ccccc2)cc1 | 21.6%
18 | O=c1c(O)c(-c2ccc(O)c(O)c2)oc2cc(O)ccc12 | 5.73%
19 | CC(=O)[C@]1(O)Cc2c(O)c3c(c(O)c2[C@@H](O[C@H]2C[C@H](N)[C@@H](O)[C@H](C)O2)C1)C(=O)c1ccccc1C3=O | 27.7%
20 | Nc1ccc(C(=O)Nc2cccc(-c3nc(N4CCOCC4)c4oc5ncccc5c4n3)c2)cn1 | 6.14%

Row | Structure (SMILES) | parasite growth, % of DMSO control
21 | O=S(=O)(O)CCSSCCS(=O)(=O)O | 79.5%
22 | CCc1c(O)cc(O)c(C(=O)c2ccc(OCCN3CCOCC3)c(OC)c2)c1CC(=O)N(CCOC)CCOC | 4.87%
23 | CCCCCCCN(CC)CCCC(O)c1ccc(NS(C)(=O)=O)cc1 (stereo not given) | 58.8%
24 | CC1(C)[C@H](O[C@H]2O[C@H](C(=O)O)[C@@H](O)[C@H](O)[C@H]2O[C@@H]2O[C@H](C(=O)O)[C@@H](O)[C@H](O)[C@H]2O)CC[C@@]2(C)[C@H]1CC[C@]1(C)[C@H]2C(=O)C=C2[C@H]3C[C@@](C)(C(=O)O)CC[C@]3(C)CC[C@]21C | 99.2%
25 | COc1cc(C)c(Sc2cnc(NC(=O)c3ccc(CNC(C)C(C)(C)C)cc3)s2)cc1C(=O)N1CCN(C(C)=O)CC1 (stereo not given) | 7.09%
26 | C[C@@H](Cc1cc2c(c(C(N)=O)c1)N(CCCO)CC2)NCCOc1ccccc1OCC(F)(F)F | 48.1%
27 | COc1cc(C(C)C)c(Oc2cnc(NC(CO)CO)nc2N)cc1I | 82.2%
28 | CCCCCN=C(N)NN=Cc1c[nH]c2ccc(OC)cc12 | 7.63%
29 | Cn1cc(C2=C(c3c4n(c5ccccc35)CCC(CN)C4)C(=O)NC2=O)c2ccccc21 (stereo not given) | 3.66%
30 | CCOC(=O)N1CCN([N+]([O-])=NOc2ccc([N+](=O)[O-])cc2C#N)CC1 | 10.5%
31 | C[C@H]1O[C@H](O[C@H]2[C@H](O)[C@@H](O)[C@@H](O[C@H]3[C@H](O)[C@@H](O)C(O)O[C@H]3CO)O[C@H]2CO)[C@H](O)[C@@H](O)[C@H]1N[C@H]1C=C(CO)[C@@H](O)[C@H](O)[C@@H]1O (stereo not given in full) | 92.3%
32 | COc1cc(OC)cc(-c2ccc3ncc4ccc(=O)n(-c5ccc(N6CCNCC6)c(C(F)(F)F)c5)c4c3c2)c1 | 5.19%
33 | NC[C@H]1O[C@H](O[C@H]2[C@@H](O)[C@@H](O[C@H]3O[C@H](CO)[C@@H](O)[C@H](N)[C@@H]3O)[C@H](N)C[C@@H]2N)[C@H](N)C[C@H]1O | 97.7%
34 | CC(=O)OC[C@@H]1O[C@@H](n2ccc(=O)[nH]c2=O)[C@H](OC(C)=O)[C@H]1OC(C)=O | 158%
35 | Nc1nc(=O)n([C@H]2C[C@H](O)[C@@H](CO)O2)cc1F | 99.5%
36 | O=c1[nH]c(=O)n([C@H]2C[C@@H](O)[C@@H](CO)O2)cc1F | 183%
37 | CC(C)C[C@H](NC(=O)CNC(=O)c1cc(Cl)ccc1Cl)B1OC(=O)CC(CC(=O)O)(C(=O)O)O1 (stereo not given in full) | 4.74%
38 | CN(C)CCN1C(=O)c2cccc3cc(N)cc(c23)C1=O | 18.3%
39 | CCCCCCCCc1ccc(CCC(N)(CO)CO)cc1 | 9.21%
40 | CN(C)CC[C@H](c1ccc(Cl)cc1)c1ccccn1 | 94.7%
